# High-throughput results (PubChem BioAssay)
# Most compounds without a hit are left out; they make up all but 3.2% or so of the library.
# BRCA1 expr up = BRCA1 expression activation; MCF7-BRCA1-FFLuc reporter, luminescence, 48 h; response scale: scaled: vehicle 0%, 10 µM genistein 100%; AID 624202; 380,000 tested, 1.1% active; Potency, µM (titrated, usually from 46.1 µM), for inactives: at the highest dose activation, most hits filed as activators; also: potency is read from the fitted curve at half-maximal effect; nearly all actives have a fitted effect of over 80% in size
#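 MCF7-BRCA1-FFLuc, 2000 cells/well; 2 h attach, 37 °C/5% CO2; compound 48 h; luciferase substrate 15 min; luminescence end-point. Norm. to genistein 10 microM max activation and DMSO; concentration-response curves fitted.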
# Nrf2 block = inhibitors of Nrf2 signaling | A549 ARE-Fluc reporter, luciferase luminescence, 18-24 h | Potency, µM (top dose mostly 46 µM), for inactives: at the highest dose activity change, negative = inhibition, most hits filed as inhibitors | 360,000 tested, 2.1% active; also: potency is read from the fitted curve at half-maximal effect; % is scaled to controls: 0 for no effect and ±100 for the full control effect; nearly all actives have a fitted effect of over 60% in size
#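 Quantitative HTS in A549 cells stably bearing an antioxidant response element-firefly luciferase construct. Inhibition of Nrf2-driven transcription was scored by luminescence after 18-24 h of compound exposure at 37 °C.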
# p53 reactivation = re-activators of mutant p53; Potency, µM (doses to about 92.2 µM), without a hit: top-dose activity change, positive = activation, hits mostly activators; 320,000 tested, 0.063% active; AID 504706; H1299 p53-A138V BP100-luciferase reporter, luminescence, 24 h; also: potency is read from the fitted curve at half-maximal effect; % of control where 0% means no effect; nearly all actives have a fitted effect of over 45% in size
#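 H1299 (p53-null), stable ts p53-A138V + BP100-Luc; 1000 cells/well, Opti-MEM/10% FBS; cpd 4 pt, 1:5; 24 h, 37 deg C, 5% CO2; detection reagent 10 min RT; luminescence.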
# Nrf2 ARE act = activators of Nrf2 (ARE) signaling; AREc32 ARE-luciferase reporter (MCF7-derived line), luminescence, 24 h; Potency, µM (series often up to 46.1 µM), inactives show at the top dose activation, usual class: activators; 410,000 tested, 0.31% active; also: potency is read from the fitted curve at half-maximal effect; % of control where 0% means no effect; nearly all actives have a fitted effect of over 65% in size
#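 Luciferase luminescence (Steady-Glo, 30 min at room temperature) served as the read-out of ARE activation in AREc32 cells treated with compounds for 24 hr at 37 deg C.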
# A549 tox = counter-screen for Nrf2 inhibitors: cytotoxicity in A549 cells; A549 ARE-Fluc cells, CellTiter-Fluor viability, 18-24 h; Potency, µM (series often up to 46 µM), for inactives: at the top dose activity change, negative = cytotoxicity, hits mostly inhibitors; 390,000 tested, 0.16% active; AID 504648; also: potency is read from the fitted curve at half-maximal effect; % is scaled to controls: 0 for no effect and ±100 for the full control effect
#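 A549 ARE_Fluc cells in 5% FBS OPTI-MEM were exposed to compounds in concentration-response for 18-24 h at 37 deg C. Viability was read by CellTiter-Fluor fluorescence (Ex 405/Em 525) after 30 min, before the luciferase read.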
# IL-2 act = IL-2 activation; 360,000 tested, 0.065% active; IL-2 activation reporter assay, cell-based qHTS; stimulated with anti-CD3/CD4/CD28 beads; in transgenic mouse T cells; activation, % (series mostly up to about 46 µM); in the data active = activation above about 50%; inconclusive = mostly about 30% to 49%; also: 0% is about no effect
#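 Unstimulated transgenic mouse T cells preincubated 60 min with compound, then stimulated with anti-CD3/anti-CD4-coated beads plus anti-CD28 for 18 h at 37 degrees C. IL-2 response read as EGFP and DsRed fluorescence by plate cytometry.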
# The depositor's hits bear a star; ? = inconclusive; nt = no result shown; [ ] = remark or other dose. Unless noted, calls follow the shape of the dose curve; as a rule, active = well fitted curve in the direction sought with a large enough effect; inconclusive = small, poorly fitted or top-dose-only effect, or another doubt; inactive = no such curve, though single readings can be large; an effect the other way counts as inactive or inconclusive.
SMILES,BRCA1 expr up,Nrf2 block,p53 reactivation,Nrf2 ARE act,A549 tox,IL-2 act
Cc1cc(C)c(NC(=O)Cn2cc(S(=O)(=O)Cc3ccccc3F)c3ccccc32)c(C)c1,nt,?,nt,3.4%,3.2%,nt
COc1ccc(CNC(=O)CN2C(=O)C(c3ccccc3)Oc3cccnc32)cc1 (centres undefined),0.2%,23.1µM*,nt,2.0%,?,-1.3
N=c1c2c(-c3ccccc3)c(-c3ccccc3)n(Cc3ccco3)c2ncn1Cc1ccccc1,-25.9%,11.9%,-16.6%,0.0%,4.5%,0.0
COC(=O)c1c(NC(=O)CC2Nc3cc(C)c(C)cc3NC2=O)sc(C)c1C (centres undefined),13.3%,8.5%,5.3%,0.3%,4.5%,61.7*
CCOC(=O)c1sc(NC(=O)c2ccc(S(=O)(=O)N3CCOCC3)cc2)nc1-c1ccccc1,8.9%,20.6µM*,-1.8%,0.5%,-6.1%,-0.1
Cc1ccc(C(=O)Cn2nnc3ccccc32)cc1,4.47µM*,?,21.9%,-0.3%,-0.5%,-0.2
Cc1cc2ccccc2c[n+]1C,-1.2%,nt,nt,nt,nt,nt
C=C1C=CS(=O)(=O)N(C(CC(C)C)C(=O)OC)C1 (centres undefined),nt,15.8%,nt,nt,-3.3%,nt
COc1ccc(-c2ccc([C@H]3[C@@H]4C=CCC[C@@]4(C)C(=O)N3Cc3ccccc3)c(F)c2)cc1OC,-77.6%,20.6µM*,23.8%,-1.0%,-5.6%,-2.1
Cc1nc(-c2ccc(S(=O)(=O)N3CCN(CCc4ccccc4)CC3)s2)cs1,-8.0%,23.1µM*,0.2%,-0.4%,-6.9%,-0.7
O=c1cc(/C=C/c2cccs2)[nH]c2ccccc12,-66.2%,13µM*,15.0%,0.1%,-14.1%,-0.2
CN(CC(=O)NCc1ccc(Cl)cc1)S(=O)(=O)c1ccc2[nH]c3c(c2c1)CCCC3,nt,16.4µM*,nt,-0.1%,-23.7%,nt
O=C(COc1ccc(Br)cc1Cl)NC(=O)Nc1ccc2c(c1)OCCO2,11.2µM*,?,4.4%,2.5%,4.4%,-1.0
O=c1c2ccccc2nc(COc2ccccc2)n1/N=C/c1ccc(O)cc1O,-67.3%,25.9µM*,4.6%,-0.6%,-10.1%,1.3
CCc1ccc(N2CC(c3nc4ccccc4n3Cc3ccccc3C)CC2=O)cc1 (centres undefined),-33.5%,14.6µM*,nt,0.7%,-7.4%,nt
C/C(=N/NC(=O)c1cccs1)c1cccc(N)c1,11.2µM*,?,6.7%,6.0%,-0.4%,-2.0
Cc1cc2c(N3CCCCC3C)ncnc2s1 (centres undefined),-25.0%,20.6µM*,-2.7%,2.3%,-13.5%,-0.4
Cc1ccc2[nH]c3c(NCc4ccco4)ncnc3c2c1,32.1%,?,17.1%,25.2%,0.8%,-0.5
CCCCCCCCC[n+]1cccc2c3ccccc3ccc21,-76.3%,9.2µM*,-25.4%,6.2%,?,-0.8
Cc1ccc(C)c(N2CCN(CCCNC(=O)C3COc4ccccc4C3)CC2)c1 (centres undefined),nt,nt,nt,3.2%,-3.1%,nt
Brc1ccsc1-c1csc(-c2ccncc2)n1,47.1%,18.6%,?,12.6µM*,-2.1%,0.7
Cc1ccc(N2C(=O)c3oc4cc(C)c(C)cc4c(=O)c3C2c2cccc(O)c2)nc1 (centres undefined),nt,1.2%,nt,-0.7%,-5.1%,nt
O=C(Cc1cccs1)Nc1ccc(Cl)cc1,51.7%,24.1%,15.3%,3.7%,-9.9%,1.9
O=C(COc1ccccc1F)NNC(=O)c1cccc(-n2cccc2)c1,1.8%,1.9%,2.6%,-0.1%,0.7%,-2.7
c1ccc(N=NC2=NN(c3ccccc3)CS2)cc1,4.1%,nt,nt,8.91µM*,nt,-1.6
Cc1cc(/C=C2/C(=O)N(C)C(=S)N2C)ccc1N1CCCC1,39.8%,?,?,5.7%,-5.2%,-11.7
Cc1ccc(C(=O)O/N=C(\N)c2cccc([N+](=O)[O-])c2)cc1,3.16µM*,?,?,?,-7.0%,5.0
COc1ccc(NC(=O)CCN2C(=O)c3ccccc3C2=O)c(OC)c1,0.5%,5.0%,nt,0.0%,4.9%,-0.5
